A short description of experiment [1]: qHTS assay for small molecules that induce genotoxicity in human embryonic kidney cells expressing luciferase-tagged ATAD5 (AID 651632). Note: nearly all actives have a fitted effect of over 15% in size. A digest of the protocol: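 Increased luciferase signal from ATAD5-tagged reporter cells indicates DNA-damage-driven ATAD5 induction. HEK293T cells are treated for 16 hr at 37C before detection with Amplite.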
Experiment [2] can be described thus: qHTS assay for small molecule agonists of the p53 signaling pathway - cell viability (AID 651633; calls by dose curve;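 note: p53RE-bla HCT reporter cells with a stable beta-lactamase p53 reporter; series mostly up to about 83 µM; nearly all actives have a fitted effect of over 30% in size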). The method in brief: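 p53RE-bla cells were treated with compound for 16 hours at 37 C. Cytotoxicity was then measured as CellTiter-Glo luminescence after 30 min at room temperature.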
The nature of experiment [3]: qHTS assay for small molecules that induce genotoxicity in human embryonic kidney cells expressing luciferase-tagged ATAD5 - cell viability (AID 651634; calls by dose curve; note: nearly all actives have a fitted effect of over 25% in size). A digest of the protocol:
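Cytotoxicity counterscreen in HEK293T cells bearing an ATAD5-luciferase reporter: live-cell protease activity measured by CellTiter-Fluor fluorescence after 15.5 hr compound exposure.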

Experiment [4] is described as follows: qHTS assay for small molecule disruptors of the mitochondrial membrane potential - cell viability (AID 720634; calls by dose curve;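 note: human HepG2 liver cancer cells; series mostly up to about 83 µM; nearly all actives have a fitted effect of over 20% in size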). The method in brief:
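After overnight attachment at 37 C, HepG2 cells received compound or DMSO vehicle for 1 hr. Viability is then taken from ATP-driven luminescence following a 30 min room-temperature CellTiter-Glo step.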

Experiment [5] is described as follows: qHTS assay to test for compound auto fluorescence at 590 nm (red) in HepG2 cells (AID 720674). The method in brief:
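Seeding: 2,000 HepG2 cells/well, MEM/10% FBS, overnight 37 C. Dosing: compound vs DMSO. Incubation: 1 hr, 37 C, 5% CO2. Read: fluorescence 540 ex/590 em, Rose Bengal sodium as red reference.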

Experiment [6] in a line: qHTS assay to test for compound auto fluorescence at 535 nm (green) in HepG2 cells (AID 720675).
The nature of experiment [7]: qHTS assay to test for compound auto fluorescence at 460 nm (blue) in HEK293 cells (AID 720678). A digest of the protocol: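 HEK293 cells (2,000/well, medium with 10% dialyzed FBS) attached 4-5 hr, then exposed to compound overnight at 37C, 5% CO2. Blue fluorescence read at 405/460 nm, with triamterene as reference fluorophore.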
Experiment [8] can be described thus: qHTS assay to test for compound auto fluorescence at 590 nm (red) in HEK293 cells (AID 720679). The method in brief: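 HEK293 cells (2,000/well, 10% dialyzed FBS) attached 4-5 hr, then dosed with compound or DMSO and incubated overnight at 37C, 5% CO2. Red fluorescence read at 540/590 nm, Rose Bengal sodium as reference fluorophore.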
Experiment [9] can be described thus: qHTS assay for small molecule disruptors of the mitochondrial membrane potential (AID 720635). Note: potency is the fitted concentration of half-maximal effect. A digest of the protocol: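 HepG2 cells exposed to compound 1 hr at 37C, then Mito-MPS dye 30 min. Ratio read of aggregate (540/590 nm) versus monomer (490/535 nm) fluorescence.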

A number with no mark means an inactive call. Records with an inconclusive call do not appear. The source made the active and inactive calls. Unless noted, calls come from the whole dose curve; as a rule, active = well fitted curve in the direction sought with a large enough effect in the repeat runs; inconclusive = weak or mixed curves; inactive = no such curve, though single readings can be large; an effect the other way counts as inactive or inconclusive.
% is set by controls: 0 for no effect and ±100 for the full control effect.

As for `COC(=O)CCCCCCCC(=O)OC`, the Potency result in experiment [1] and in experiment [3] was “inactive” throughout. In addition, the compound was classed as inactive in experiment [2], in experiment [4], in experiment [5], in experiment [6], in [7] and in experiment [8].
In the case of `CC(C)(C)c1cc(CCC(=O)NN)cc(C(C)(C)C)c1O`, the Potency result in experiment [1] and in experiment [3] was “inactive” each time. Besides, the compound was classed as inactive in experiment [2], in [4], in experiment [5], in experiment [6], in experiment [7] and in experiment [8].
`CC(C)c1ccc2cc(C(C)C)ccc2c1`: the Potency result in experiment [1] and in experiment [3] was “inactive” each time. For the same compound, the result in [4], in experiment [5], in experiment [6], in experiment [7] and in experiment [8] was inactive.
As for `O=C1c2cccc3c2[C@H](CCC3)CN1[C@@H]1CN2CCC1CC2`, the Potency result in [1] and in [9] was “inactive” each time. Moreover, the outcome in experiment [2], in experiment [4], in experiment [5], in experiment [6], in [7] and in experiment [8] was inactive.
On to `CCN(CC)CC(=O)Nc1c(C)cccc1C`, for which the outcome in experiment [2], in [4], in experiment [5], in experiment [6], in experiment [7] and in experiment [8] was inactive. Besides, the Potency result in experiment [3] and in experiment [9] was “inactive” in each case.
`CC(C)N(c1ccccc1)C(C)C`: the Potency result in experiment [1] and in [3] was “inactive” in each case. The call in experiment [4], in experiment [5], in [6], in [7] and in experiment [8] was inactive.
As for `CCCOC(OCCC)OCCC`, the Potency result in experiment [1] and in experiment [3] was “inactive” each time. Moreover, the result in experiment [4], in [5], in experiment [6], in experiment [7] and in experiment [8] was inactive.
As to `CC(=O)c1ccc2c(c1)Cc1ccccc1-2`, the Potency result in [1] and in experiment [3] was “inactive” in each case. Moreover, the outcome in [4], in experiment [5], in experiment [6], in experiment [7] and in [8] was inactive.
On to `CC(C)CCCCOC(=O)c1ccccc1C(=O)OCCCCC(C)C`, for which the Potency entry in [1], in [3] and in experiment [9] was “inactive” each time. Further, the call in [2], in [5], in experiment [6], in experiment [7] and in experiment [8] was inactive.
Regarding `O=S(=O)(O)c1cc(O)c2ccc(Nc3ccccc3)cc2c1`, the Potency entry in experiment [1] and in [3] was “inactive” throughout. Also, the call in experiment [2], in experiment [4], in experiment [5], in experiment [6], in [7] and in experiment [8] was inactive.
For the compound `CCNC(=O)C1CC(C)CCC1C(C)C` (centres undefined), the Potency entry in experiment [1] and in experiment [3] was “inactive” each time. The call in [2], in experiment [4], in experiment [5], in [6], in experiment [7] and in [8] was inactive.
`C[C@@H](Oc1ccc(CNC(=O)c2cccnc2Oc2ccc3c(c2)OCO3)c(F)c1)C(=O)O`: the Potency result in [1] and in experiment [3] was “inactive” in each case. Besides, the outcome in experiment [2], in [4], in [5], in experiment [6], in [7] and in experiment [8] was inactive.
For `CCC(C)(CCC(C)C)C(=O)O` (centres undefined), the Potency result in experiment [1] and in experiment [3] was “inactive” each time. Further, the outcome in [2], in experiment [4], in [5], in experiment [6], in experiment [7] and in experiment [8] was inactive.
On to `CN(C)c1ccc(C=O)cc1`, for which the Potency entry in experiment [1] and in experiment [3] was “inactive” in each case. Also, the call in experiment [2], in experiment [4], in experiment [5], in experiment [6], in experiment [7] and in experiment [8] was inactive.
On to `CCOC(=O)CC(=O)c1ccccc1`, for which the Potency entry in experiment [1] and in experiment [3] was “inactive” each time. In addition, the outcome in [2], in experiment [4], in experiment [5], in experiment [6], in experiment [7] and in [8] was inactive.
`CCCCCCCCSCC`: the Potency result in [1] and in experiment [3] was “inactive” in each case. The call in experiment [2], in [4], in experiment [5], in experiment [6], in experiment [7] and in experiment [8] was inactive.
As to `COc1nccnc1NS(=O)(=O)c1ccc(N)cc1`, the Potency result in [1] and in [3] was “inactive” in each case. The compound was classed as inactive in experiment [2], in experiment [4], in [5], in experiment [6] and in experiment [8].
For `O=C(Nc1ccc(Cl)c(Cl)c1)C1CC1`, the Potency result in experiment [1] and in experiment [3] was “inactive” in each case. Also, the call in experiment [2], in experiment [5], in experiment [6], in experiment [7] and in experiment [8] was inactive. Also, the Potency in experiment [9] is 11.9 µM (active).
With `N[C@@H](CCC(=O)N[C@@H](CS)C(=O)NCC(=O)O)C(=O)O`, the call in [2], in [4], in experiment [5], in experiment [6], in [7] and in experiment [8] was inactive. The Potency result in experiment [3] and in experiment [9] was “inactive” throughout.
On to `CC[C@H](C)C(=O)O[C@H]1C[C@H](O)C=C2C=C[C@H](C)[C@H](CC[C@@H](O)C[C@@H](O)CC(=O)O)[C@H]21`, for which the Potency entry in [1] and in experiment [3] was “inactive” throughout. Besides, the outcome in experiment [2], in [4], in experiment [5], in experiment [6], in experiment [7] and in experiment [8] was inactive.
Take `O=C(OCC(COC(=O)c1cccnc1)(COC(=O)c1cccnc1)COC(=O)c1cccnc1)c1cccnc1`: the Potency result in experiment [1], in [3] and in experiment [9] was “inactive” throughout. Further, the compound was called inactive in experiment [4], in [5], in experiment [6], in experiment [7] and in [8].
`Nc1cccc(O)c1`: the Potency entry in experiment [1] was “inactive”. In addition, the result in experiment [2], in experiment [5], in experiment [6], in experiment [7] and in [8] was inactive.
For the compound `COc1cc2c(cc1OC)[C@@H]1CC(=O)[C@@H](CC(C)C)CN1CC2`, the Potency result in [1] and in [3] was “inactive” each time. In addition, the compound was called inactive in [4], in experiment [5], in experiment [6], in [7] and in experiment [8].
Consider `C[Si](C)=O`, for which the activation in experiment [1] was 0.434% [at 8.08 µM]. The results for the activity change, negative = cytotoxicity in experiment [2] and in experiment [4] were 15.5% [at 8.08 µM] and 4.91% [at 8.08 µM], respectively. For the same compound, the activity, negative = cytotoxicity in [3] was 11.6% [at 8.08 µM]. Also, the fluorescence, relative to Rose Bengal in experiment [5] was -0.082% [at 9.17 µM]. Moreover, the fluorescence, % of fluorescein control in experiment [6] was 0.004% [at 9.17 µM]. In addition, in experiment [7], the fluorescence, % of triamterene is -0.115% [at 9.17 µM]. Further, the fluorescence, % of fluorescent control in experiment [8] was -0.238% [at 9.17 µM].

These data come from PubChem BioAssay (Tox21).
